We go through nine compounds from PubChem BioAssay (NCI).

The panel holds about 79,000 compounds, 15% with a hit somewhere; the sample as a whole holds those more often. Values without a mark were called inactive. Calls of active or inactive are those of the source. No stated cut-off is given here; in the data, active means growth inhibition above about 70%; inactive means the rest.

A short description of assay [1]: NCI Yeast Anticancer Drug Screen. Data for the rad50 strain (AID 155).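 Further: 0% = growth of vehicle-only cultures of the same strain.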 The following applies: S. cerevisiae rad50 strain growth inhibition, stronger effect = higher value. Put shortly: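 Compounds were tested on a yeast strain with an engineered DNA damage repair alteration; the reported value is growth inhibition normalised to vehicle treatment.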
A short description of assay [2]: NCI Yeast Anticancer Drug Screen. Data for the mec2-1 strain (AID 157). The following applies: S. cerevisiae mec2-1 strain, stronger effect = higher value. Summed up:
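Mutant yeast (mec2-1) grown with compound; growth inhibition relative to vehicle control reported.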

Assay [3] in a line: NCI Yeast Anticancer Drug Screen. Data for the sgs1 mgt1 strain (AID 161).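 Further: 0% = growth of cultures given vehicle only.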 The following applies: S. cerevisiae sgs1 mgt1 strain, stronger effect = higher value. Summed up: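 Percent growth inhibition was derived by comparing compound-exposed mutant yeast with vehicle-exposed cultures. The strain carries alterations in DNA damage repair.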
Assay [4] can be described thus: NCI Yeast Anticancer Drug Screen. Data for the cln2 rad14 strain (AID 165).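 Further: 0% = growth equal to vehicle treated cultures.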 The note with it: S. cerevisiae cln2 rad14 strain, stronger effect = higher value. Put shortly: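 Readout is yeast growth inhibition versus vehicle-treated controls, using a strain with cln2 and rad14 alterations exposed to compound.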
The nature of assay [5]: NCI Yeast Anticancer Drug Screen. Data for the bub3 strain (AID 167). The note with it: S. cerevisiae bub3 mutant strain, stronger effect = higher value. Put shortly:
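Growth of a checkpoint-deficient yeast mutant is measured after compound exposure. Values represent inhibition relative to vehicle.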

A short description of assay [6]: NCI Yeast Anticancer Drug Screen. Data for the mlh1 rad18 strain (AID 175). The note with it: S. cerevisiae mlh1 rad18 strain growth inhibition, stronger effect = higher value. Put shortly: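 Genetically defined yeast (DNA repair-deficient) exposed to compounds; growth inhibition determined relative to vehicle.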
The mark [7] stands for this setting: at 5.0 µM (retest, dose inferred, filed as 0.5).
Setting [8] is: at 50.0 µM (retest, dose inferred, filed as 5.0).

Take `CCCCC(CC)(COC(C)=O)COC(C)=O`: the growth inhibition was -3% in assay [1] (setting [7]); 0% in assay [1] (setting [8]); 7% in assay [1] (at 50.0 µM); 1% in assay [2] (setting [7]); 2% in assay [2] (setting [8]); 12.7% in assay [2] (at 50.0 µM). The growth inhibition was 3% in assay [3] (setting [7]); -1% in assay [3] (setting [8]); 2.6% in assay [3] (at 50.0 µM); 2% in assay [4] (setting [7]); 5% in assay [4] (setting [8]); 42.5% in assay [4] (at 50.0 µM). Moreover, the growth inhibition in assay [5] (setting [7]) is 4%; in assay [5] (setting [8]), 4%; in assay [5] (at 50.0 µM) it was -2%; in assay [6] (setting [7]), 1%; in assay [6] (setting [8]), -1%; in assay [6] (at 50.0 µM) it was -16.7%.
Consider `O=C(c1ccccc1)c1cccc2ccccc12`, for which the growth inhibition is 5% in assay [1] (setting [7]); 29% in assay [1] (setting [8]); 56.2% in assay [1] (at 50.0 µM); -5% in assay [2] (setting [7]); -2% in assay [2] (setting [8]); 43% in assay [2] (at 50.0 µM). Moreover, the growth inhibition was -2% in assay [3] (setting [7]); 30% in assay [3] (setting [8]); 52.2% in assay [3] (at 50.0 µM); -2% in assay [4] (setting [7]); -24% in assay [4] (setting [8]); -14.3% in assay [4] (at 50.0 µM). The growth inhibition was 16% in assay [5] (setting [7]); 27% in assay [5] (setting [8]); 49.7% in assay [5] (at 50.0 µM); -1% in assay [6] (setting [7]); 14% in assay [6] (setting [8]); 88.2% (active) in assay [6] (at 50.0 µM).
Take `COc1ccc(C(=O)OC(=O)c2ccc(OC)cc2)cc1`: the growth inhibition is 5% in assay [1] (setting [7]); 9% in assay [1] (setting [8]); 71.4% (active) in assay [1] (at 50.0 µM); -6% in assay [2] (setting [7]); 7% in assay [2] (setting [8]); 18.1% in assay [2] (at 50.0 µM). Also, the growth inhibition is 2% in assay [3] (setting [7]); -70% in assay [3] (setting [8]); 22.1% in assay [3] (at 50.0 µM); 4% in assay [4] (setting [7]); -4% in assay [4] (setting [8]); 6.05% in assay [4] (at 50.0 µM). The growth inhibition in assay [5] (setting [7]) is -1%; in assay [5] (setting [8]), 8%; in assay [5] (at 50.0 µM), 28.1%; in assay [6] (setting [7]), -10%; in assay [6] (setting [8]), 16%; in assay [6] (at 50.0 µM), 74.4% (active).
As to `FC1(F)C2=C(SC3=C(S2)C(F)(F)C3(F)F)C1(F)F`, the growth inhibition was 9% in assay [1] (setting [7]); 99% (active) in assay [1] (setting [8]); 99.2% (active) in assay [1] (at 50.0 µM); -4% in assay [2] (setting [7]); 98% (active) in assay [2] (setting [8]); 70.5% (active) in assay [2] (at 50.0 µM). Further, the growth inhibition in assay [3] (setting [7]) is 38%; in assay [3] (setting [8]) it was 100% (active); in assay [3] (at 50.0 µM), 99.1% (active); in assay [4] (setting [7]), 6%; in assay [4] (setting [8]), 95% (active); in assay [4] (at 50.0 µM) it was 74.9% (active). The growth inhibition is -7% in assay [5] (setting [7]); 95% (active) in assay [5] (setting [8]); 97.7% (active) in assay [5] (at 50.0 µM); 19% in assay [6] (setting [7]); 97% (active) in assay [6] (setting [8]); 97.7% (active) in assay [6] (at 50.0 µM).
Turning to `NC(=S)C(=S)N/C=C(/c1ccc(Cl)cc1)S(=O)(=O)Cc1ccc(Cl)cc1`, the growth inhibition in assay [1] (setting [7]) is 1%; in assay [1] (setting [8]), 98% (active); in assay [1] (at 50.0 µM) it was 97.3% (active); in assay [2] (setting [7]), -17%; in assay [2] (setting [8]) it was 99% (active); in assay [2] (at 50.0 µM) it was 96.2% (active). For the same compound, the growth inhibition in assay [3] (setting [7]) is -3%; in assay [3] (setting [8]) it was 98% (active); in assay [3] (at 50.0 µM), 96.8% (active); in assay [4] (setting [7]), -19%; in assay [4] (setting [8]), 97% (active); in assay [4] (at 50.0 µM) it was 94.8% (active). For the same compound, the growth inhibition in assay [5] (setting [7]) is 21%; in assay [5] (setting [8]), 98% (active); in assay [5] (at 50.0 µM), 96.7% (active); in assay [6] (setting [7]), 4%; in assay [6] (setting [8]) it was 98% (active); in assay [6] (at 50.0 µM), 97.3% (active).
Regarding `C#CCNC(C)(C)C`, the growth inhibition in assay [1] (setting [7]) was 1%; in assay [1] (setting [8]), 4%; in assay [1] (at 50.0 µM) it was 98.5% (active); in assay [2] (setting [7]), -5%; in assay [2] (setting [8]) it was 1%; in assay [2] (at 50.0 µM), 99.4% (active). The growth inhibition in assay [3] (setting [7]) is -2%; in assay [3] (setting [8]), -3%; in assay [3] (at 50.0 µM) it was 86% (active); in assay [4] (setting [7]), -3%; in assay [4] (setting [8]) it was 2%; in assay [4] (at 50.0 µM), 98.7% (active). The growth inhibition in assay [5] (setting [7]) is 3%; in assay [5] (setting [8]) it was -2%; in assay [5] (at 50.0 µM) it was 99.7% (active); in assay [6] (setting [7]), -1%; in assay [6] (setting [8]) it was 1%; in assay [6] (at 50.0 µM), 99.1% (active).
As to `Cc1cc(Br)c(P(=O)(O)O)cc1[N+](=O)[O-]`, the growth inhibition was -3% in assay [1] (setting [7]); -10% in assay [1] (setting [8]); 74.1% (active) in assay [1] (at 50.0 µM); -7% in assay [2] (setting [7]); -3% in assay [2] (setting [8]); 42.7% in assay [2] (at 50.0 µM). Besides, the growth inhibition in assay [3] (setting [7]) is -3%; in assay [3] (setting [8]) it was -14%; in assay [3] (at 50.0 µM), 72% (active); in assay [4] (setting [7]) it was 0%; in assay [4] (setting [8]), -5%; in assay [4] (at 50.0 µM), -2.55%. For the same compound, the growth inhibition in assay [5] (setting [7]) was 3%; in assay [5] (setting [8]), 6%; in assay [5] (at 50.0 µM) it was 4.4%; in assay [6] (setting [7]), 3%; in assay [6] (setting [8]), -4%; in assay [6] (at 50.0 µM) it was 64%.
As for `O=S(c1ccccc1)c1c(Cl)c(Cl)nc(Cl)c1Cl` (configuration not stated), the growth inhibition in assay [1] (setting [7]) is 97% (active); in assay [1] (setting [8]) it was 99% (active); in assay [1] (at 50.0 µM) it was 99.2% (active); in assay [2] (setting [7]), 99% (active); in assay [2] (setting [8]) it was 99% (active); in assay [2] (at 50.0 µM) it was 99.6% (active). Further, the growth inhibition was 99% (active) in assay [3] (setting [7]); 99% (active) in assay [3] (setting [8]); 99.5% (active) in assay [3] (at 50.0 µM); 95% (active) in assay [4] (setting [7]); 99% (active) in assay [4] (setting [8]); 99.6% (active) in assay [4] (at 50.0 µM). The growth inhibition in assay [5] (setting [7]) is 98% (active); in assay [5] (setting [8]), 99% (active); in assay [5] (at 50.0 µM), 99.5% (active); in assay [6] (setting [7]) it was 99% (active); in assay [6] (setting [8]) it was 99% (active); in assay [6] (at 50.0 µM), 99.5% (active).
Regarding `Cc1ccc(S(=O)(=O)OCC(/C=N/NC(N)=O)OCOC(C)/C=N/NC(N)=O)cc1` (configuration not stated), the growth inhibition in assay [1] (setting [7]) was -2%; in assay [1] (setting [8]), -7%; in assay [1] (at 50.0 µM), 14.8%; in assay [2] (setting [7]), 0%; in assay [2] (setting [8]), -5%; in assay [2] (at 50.0 µM), 99.2% (active). In addition, the growth inhibition in assay [3] (setting [7]) was -4%; in assay [3] (setting [8]), -8%; in assay [3] (at 50.0 µM), 1.95%; in assay [4] (setting [7]), 1%; in assay [4] (setting [8]), -8%; in assay [4] (at 50.0 µM) it was 46.8%. The growth inhibition in assay [5] (setting [7]) was 1%; in assay [5] (setting [8]), -2%; in assay [5] (at 50.0 µM) it was -1.4%; in assay [6] (setting [7]), 1%; in assay [6] (setting [8]), -3%; in assay [6] (at 50.0 µM) it was 19.1%.
